Laboratory results as given in PubChem BioAssay (NCI).
The panel holds about 83,000 compounds, 20% with a hit somewhere; the sample as a whole holds those more often.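 96-well plates, one dose, 48 hours. Percent growth reported; active if below 10.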 Calls of active or inactive are those of the source.

system: KM12 colon; assay: NCI-60 one-dose screen, 48 h (100 = growth as untreated, 0 = no growth, -100 = all killed); conditions: 10 µM unless noted

Compound | growth
O=C(OCc1ccccc1)n1nnc2ccccc21 | 107% (inactive)
COC1(OC)C2(Cl)C(Cl)=C(Cl)C1(Cl)C1COCC12 (stereo not given) | 111% (inactive)
CCOC(=O)CO | 109% (inactive)
Nc1ncnc2c1ncn2C1OC(CO)C2OC21 (stereo not given) | 109% (inactive)
Cc1ccc(C)c(CCO)c1 | 101% (inactive)
CC(=O)CSc1ncnc2nc[nH]c12 | 123% (inactive)
CCOC(OCC)C(=O)c1ccccc1 | 99.4% (inactive)
CCCCCCCCCCCCCCCCOc1ccccc1NC(=O)CC(C)=O | 94.5% (inactive)
CC1(c2ccccc2)CO1 (stereo not given) | 108% (inactive)
Cc1ccc(C)c(CN(C)C)c1O | 97.4% (inactive)
O=Cc1ccc(O)c(O)c1 | 91.2% (inactive)
C/C(=N\N=C(/C)c1cccc([N+](=O)[O-])c1)c1cccc([N+](=O)[O-])c1 | 97.9% (inactive)
Cc1nc(C)c(C(=O)O)cc1C(=O)O | 117% (inactive)
CCN(CC)CCCC(C)NC(=S)N/N=C(\C)c1ccccn1 (stereo not given) | 36.4% (inactive)
COc1ccc(-c2csc(NC(=O)Nc3nc(-c4ccc(OC)cc4)cs3)n2)cc1 | 64.6% (inactive)
NC(CSSCC(N)C(=O)O)C(=O)O (stereo not given) | 8.65% (active)
Cc1cc(Cc2ccccc2)c(O)c(Cc2ccccc2)c1 | 90.5% (inactive)
NNc1ncnc2nc[nH]c12 | 46% (inactive)

Compound | growth
CCCOCc1cn[nH]n1 | 106% (inactive)
CCN(C(=O)Nc1ccccc1Cl)c1ccccc1 | 105% (inactive)
Cc1ccc(O)c(N)c1 | 110% (inactive)
CC(C)(C)NCCC(O)c1cc(C(F)(F)F)nc2c(C(F)(F)F)cccc12 (stereo not given) | 58.7% (inactive)
CC1CC2C3CCC4=CC(=O)CCC4(C)C3CCC2(C)C1(O)C(=O)CO (stereo not given) | 119% (inactive)
c1cc(CNCCNCc2ccncc2)ccn1 | 108% (inactive)
CC(C)Sc1ncnc2nc[nH]c12 | 128% (inactive)
Cc1cc2nc(C)c(C)nc2cc1C | 108% (inactive)
NNC(=O)CCCCl | 102% (inactive)
COc1cccc(N=CNc2cccc(OC)c2)c1 | 87.8% (inactive)
Cc1c(Cl)cccc1NC(=S)NC(=O)c1ccccc1 | 89.6% (inactive)
Cc1[nH]c(=S)[nH]c(=O)c1C | 108% (inactive)
COc1cc(-c2ccc(NC(=O)CC(C)=O)c(OC)c2)ccc1NC(=O)CC(C)=O | 106% (inactive)
Clc1ncnc2nc[nH]c12 | 105% (inactive)
CN(C)c1ncnc2c1cnn2C | 104% (inactive)
CC1CC(C)S(=O)(=O)C1 (stereo not given) | 102% (inactive)
Cc1cc(C(=O)NN)c(C#N)c(=O)[nH]1 | 122% (inactive)
